# Laboratory results from paper PMC7862700, “An all-to-all approach to the identification of sequence-specific readers for epigenetic DNA modifications on cytosine”.
# Key:
# Experiment in all cases: DAPPL (digital affinity profiling via proximity ligation, sequencing); 10 mM Tris-HCl pH 7.5, 50 mM NaCl, 1 mM DTT, 4% glycerol, room temperature, 30 min; GST-TFs on glutathione beads, 16-mer random dsDNA library, 0.1% formaldehyde crosslink after washing; high values mean tight binding
# Details in all cases: protein: recombinant; tags: N-terminal GST; dsDNA, one strand shown
# FLI1 = molecular target: T1, FLI1 (Homo sapiens, UniProt Q01543 1-452)
# T1 sequence: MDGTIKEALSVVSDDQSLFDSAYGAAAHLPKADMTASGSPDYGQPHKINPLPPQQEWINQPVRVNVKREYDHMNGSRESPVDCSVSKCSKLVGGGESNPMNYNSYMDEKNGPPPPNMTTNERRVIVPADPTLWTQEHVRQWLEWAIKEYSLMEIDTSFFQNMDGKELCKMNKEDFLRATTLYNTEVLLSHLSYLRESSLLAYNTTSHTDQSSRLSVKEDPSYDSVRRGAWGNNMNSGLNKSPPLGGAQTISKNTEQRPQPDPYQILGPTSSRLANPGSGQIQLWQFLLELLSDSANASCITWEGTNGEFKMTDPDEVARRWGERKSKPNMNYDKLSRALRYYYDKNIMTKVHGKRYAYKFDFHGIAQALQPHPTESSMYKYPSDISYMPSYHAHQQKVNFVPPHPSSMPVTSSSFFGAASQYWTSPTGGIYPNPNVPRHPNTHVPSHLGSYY
# Outline: (§1)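 Sequencing on an Illumina NextSeq500 followed washing, crosslinking with 0.1% formaldehyde, proximity ligation (BsaI/T4 ligase, 1 h, 37 °C) and PCR amplification of pools that had been incubated for 30 min at room temperature with 200 nmole of a random double-stranded 16-mer DNA library in Tris/NaCl/DTT/glycerol buffer. Each pool held DNA-barcoded human transcription factors, expressed in yeast as GST fusions and captured on glutathione beads, plus a tag-only sample. Binding signal is a hexamer's read frequency for a factor divided by its frequency in the tag-only sample.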
# ELK1 = molecular target: T2, ELK1 (Homo sapiens, UniProt P19419 1-428)
# T2 sequence: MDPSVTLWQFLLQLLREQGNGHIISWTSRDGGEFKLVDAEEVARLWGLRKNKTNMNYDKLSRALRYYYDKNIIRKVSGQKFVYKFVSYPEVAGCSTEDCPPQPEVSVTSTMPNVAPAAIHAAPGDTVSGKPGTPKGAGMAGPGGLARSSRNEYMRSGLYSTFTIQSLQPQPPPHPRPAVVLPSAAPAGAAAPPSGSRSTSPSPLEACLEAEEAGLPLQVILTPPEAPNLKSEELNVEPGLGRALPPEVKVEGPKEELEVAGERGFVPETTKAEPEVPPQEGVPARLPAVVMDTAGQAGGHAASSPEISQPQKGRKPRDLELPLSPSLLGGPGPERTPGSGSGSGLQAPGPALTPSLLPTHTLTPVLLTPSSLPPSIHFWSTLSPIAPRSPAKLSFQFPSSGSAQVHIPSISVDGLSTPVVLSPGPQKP
# Outline: as §1
# GABPA = molecular target: T3, GABPA (Homo sapiens, UniProt Q06546 1-454)
# T3 sequence: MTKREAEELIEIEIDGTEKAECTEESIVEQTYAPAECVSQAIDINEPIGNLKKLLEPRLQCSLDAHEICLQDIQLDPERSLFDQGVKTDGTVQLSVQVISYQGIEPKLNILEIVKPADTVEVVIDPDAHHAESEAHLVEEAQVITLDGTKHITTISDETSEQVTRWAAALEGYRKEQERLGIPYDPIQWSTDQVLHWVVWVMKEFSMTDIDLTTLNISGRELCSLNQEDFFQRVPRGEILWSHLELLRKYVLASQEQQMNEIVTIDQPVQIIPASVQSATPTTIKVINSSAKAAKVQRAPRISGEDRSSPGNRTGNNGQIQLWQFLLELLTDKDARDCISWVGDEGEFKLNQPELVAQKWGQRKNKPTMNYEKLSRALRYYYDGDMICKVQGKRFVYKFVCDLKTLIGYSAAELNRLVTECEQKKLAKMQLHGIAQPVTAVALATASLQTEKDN
# Outline: as §1
# ERG = molecular target: T4, ERG (Homo sapiens, UniProt P11308 1-479)
# T4 sequence: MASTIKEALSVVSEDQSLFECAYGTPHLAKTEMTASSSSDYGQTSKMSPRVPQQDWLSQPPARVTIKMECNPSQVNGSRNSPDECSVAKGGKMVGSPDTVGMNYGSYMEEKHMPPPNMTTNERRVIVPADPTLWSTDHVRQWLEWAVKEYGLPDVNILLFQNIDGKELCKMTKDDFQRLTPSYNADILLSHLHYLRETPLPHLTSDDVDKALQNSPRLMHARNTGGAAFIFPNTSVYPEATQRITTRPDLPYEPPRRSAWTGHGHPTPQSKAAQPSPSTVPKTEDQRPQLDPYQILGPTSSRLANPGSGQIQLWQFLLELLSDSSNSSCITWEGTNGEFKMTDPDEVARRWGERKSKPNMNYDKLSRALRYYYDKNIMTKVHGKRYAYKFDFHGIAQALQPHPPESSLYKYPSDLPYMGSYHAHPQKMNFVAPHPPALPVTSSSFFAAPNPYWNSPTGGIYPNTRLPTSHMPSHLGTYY
# Outline: as §1
# ELF1 = ELF1 (Homo sapiens, UniProt P32519 1-619)
# ELF1, sequence (P32519 whole entry): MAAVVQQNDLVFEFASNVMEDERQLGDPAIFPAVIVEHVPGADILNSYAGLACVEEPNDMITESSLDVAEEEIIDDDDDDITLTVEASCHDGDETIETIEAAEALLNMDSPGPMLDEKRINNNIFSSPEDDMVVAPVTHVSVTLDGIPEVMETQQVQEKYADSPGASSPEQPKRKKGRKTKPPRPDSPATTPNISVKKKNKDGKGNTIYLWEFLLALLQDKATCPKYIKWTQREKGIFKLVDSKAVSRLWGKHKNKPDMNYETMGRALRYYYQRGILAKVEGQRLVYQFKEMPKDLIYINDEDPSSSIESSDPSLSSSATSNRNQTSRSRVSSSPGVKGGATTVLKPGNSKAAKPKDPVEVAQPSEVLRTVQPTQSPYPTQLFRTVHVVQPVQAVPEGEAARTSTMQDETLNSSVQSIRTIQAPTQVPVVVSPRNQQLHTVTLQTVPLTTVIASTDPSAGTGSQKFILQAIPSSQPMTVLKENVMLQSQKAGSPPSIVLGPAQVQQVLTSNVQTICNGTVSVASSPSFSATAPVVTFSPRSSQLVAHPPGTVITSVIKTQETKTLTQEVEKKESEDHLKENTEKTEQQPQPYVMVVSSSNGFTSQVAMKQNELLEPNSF
# Outline: as §1
# EHF = molecular target: T5, EHF (Homo sapiens, UniProt Q9NZC4 1-300)
# T5 sequence: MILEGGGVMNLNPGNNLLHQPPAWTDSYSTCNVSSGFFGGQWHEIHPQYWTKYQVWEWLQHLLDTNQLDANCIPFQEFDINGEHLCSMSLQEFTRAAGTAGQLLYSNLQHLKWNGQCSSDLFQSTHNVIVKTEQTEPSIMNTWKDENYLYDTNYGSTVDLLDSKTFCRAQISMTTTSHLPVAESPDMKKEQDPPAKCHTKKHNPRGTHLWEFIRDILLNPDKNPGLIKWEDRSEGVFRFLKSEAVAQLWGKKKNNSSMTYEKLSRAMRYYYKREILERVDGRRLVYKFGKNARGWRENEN
# Outline: as §1
# SPI1 = SPI1 (Homo sapiens, UniProt P17947 1-270)
# Outline: as §1
# SPIB = SPIB (Homo sapiens, UniProt Q01892 1-262)
# SPIB, sequence (Q01892 whole entry): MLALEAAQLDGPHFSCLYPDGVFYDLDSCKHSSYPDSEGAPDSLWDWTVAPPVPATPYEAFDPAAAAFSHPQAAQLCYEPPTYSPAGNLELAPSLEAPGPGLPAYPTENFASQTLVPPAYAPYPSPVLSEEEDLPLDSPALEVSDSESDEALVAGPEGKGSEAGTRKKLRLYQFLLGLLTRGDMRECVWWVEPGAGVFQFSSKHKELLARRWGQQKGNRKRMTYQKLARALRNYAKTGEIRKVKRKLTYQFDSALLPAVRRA
# Outline: as §1
# ELK3 = molecular target: T6, ELK3 (Homo sapiens, UniProt P41970 1-407)
# T6 sequence: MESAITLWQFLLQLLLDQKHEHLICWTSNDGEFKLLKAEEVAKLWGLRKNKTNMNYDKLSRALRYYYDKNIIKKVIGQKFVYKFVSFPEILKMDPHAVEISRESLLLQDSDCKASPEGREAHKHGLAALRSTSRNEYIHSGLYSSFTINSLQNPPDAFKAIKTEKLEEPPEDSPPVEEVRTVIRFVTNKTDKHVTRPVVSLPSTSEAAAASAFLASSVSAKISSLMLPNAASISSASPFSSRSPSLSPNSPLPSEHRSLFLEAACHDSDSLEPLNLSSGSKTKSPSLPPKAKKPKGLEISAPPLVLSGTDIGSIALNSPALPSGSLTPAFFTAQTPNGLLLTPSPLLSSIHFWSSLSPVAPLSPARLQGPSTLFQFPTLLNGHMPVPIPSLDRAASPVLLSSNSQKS
# Outline: as §1
# FEV = molecular target: T7, FEV (Homo sapiens, UniProt Q99581 1-238)
# T7 sequence: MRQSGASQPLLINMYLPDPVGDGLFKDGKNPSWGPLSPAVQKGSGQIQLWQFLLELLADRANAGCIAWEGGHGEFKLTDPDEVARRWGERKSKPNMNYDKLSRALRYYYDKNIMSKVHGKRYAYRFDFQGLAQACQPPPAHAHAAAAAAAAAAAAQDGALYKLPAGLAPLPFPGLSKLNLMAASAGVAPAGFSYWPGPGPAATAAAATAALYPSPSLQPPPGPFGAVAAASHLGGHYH
# Outline: as §1
# SPIC = molecular target: T8, SPIC (Homo sapiens, UniProt Q8N5J4 1-248)
# T8 sequence: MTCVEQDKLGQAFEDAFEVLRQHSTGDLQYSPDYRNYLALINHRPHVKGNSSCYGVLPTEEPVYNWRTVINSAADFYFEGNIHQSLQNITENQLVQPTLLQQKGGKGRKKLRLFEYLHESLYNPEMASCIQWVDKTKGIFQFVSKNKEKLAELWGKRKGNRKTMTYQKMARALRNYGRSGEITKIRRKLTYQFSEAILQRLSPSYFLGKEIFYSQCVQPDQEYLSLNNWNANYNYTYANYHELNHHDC
# Outline: as §1
sequence,measurement,setting,value
ATGGGG,binding signal,FLI1,"1.11 fold enrichment (6-mer frequency, TF over GST control)"
same,binding signal,ELK1,"1.09 fold enrichment (6-mer frequency, TF over GST control)"
same,binding signal,GABPA,"1.08 fold enrichment (6-mer frequency, TF over GST control)"
same,binding signal,ERG,"1.07 fold enrichment (6-mer frequency, TF over GST control)"
same,binding signal,ELF1,"1.06 fold enrichment (6-mer frequency, TF over GST control)"
same,binding signal,EHF,"1.11 fold enrichment (6-mer frequency, TF over GST control)"
same,binding signal,SPI1,"1.11 fold enrichment (6-mer frequency, TF over GST control)"
same,binding signal,SPIB,"1.14 fold enrichment (6-mer frequency, TF over GST control)"
same,binding signal,ELK3,"1.05 fold enrichment (6-mer frequency, TF over GST control)"
same,binding signal,FEV,"1.05 fold enrichment (6-mer frequency, TF over GST control)"
same,binding signal,SPIC,"1.16 fold enrichment (6-mer frequency, TF over GST control)"
